This passage reports viability (% of control) results from PubChem BioAssay (NCATS).

Structures are written as SMILES.

The nature of this test: High-throughput drug toxicity screening in the BPDCN cell line Cal-1 (AID 1224825). The settings on record: Cal-1 BPDCN cell viability, qHTS; at 45.8 µM (top of the series) unless noted. The text has this: Blastic plasmacytoid dendritic cell neoplasm (BPDCN) is a rare, aggressive and largely incurable hematologic malignancy originating from plasmacytoid dendritic cells (pDCs). Although an initial response to chemotherapy is common, BPDCN prognosis is extremely poor and most patients relapse with drug-resistant disease leading to a median overall survival of ~1 year after diagnosis. To explore novel potential therapeutic strategies in BPDCN, we performed a high-throughput drug toxicity screening in BPDCN cell liens, using of a library of 1,912 small molecules, enriched for compounds that are either approved or in early stages of development for cancer therapy.
A total of 500 exponentially growing Cal-1 cells were seeded per well in 5 uL of media (RPMI + Glutamine, without phenol red plus10% FBS and 1X Pen/Strep) into 1536-well solid white high base tissue culture treated Greiner One Bio Plates (789173-F), using a multidrop combi dispenser and a small sterile cassette. Compounds and controls totaling 23nL per well (negative control DMSO and positive control 9.2 uM Bortezomib-final) were immediately added to the plates using a 1536 head pin tool from Kalypsys. The plates were then covered with stainless steel gasket lids from Kalypsys and incubated for 48 hours at 37C under 95% relative humidity with 5% CO2. After 48 hours, the plates were removed and allowed to reach room temperature before 3 uL of Cell Titer Glo reagent (Promega) were added using an Aurora Flying Reagent Dispenser Bioraptor. The plates were then spun at 1000 rpms to remove bubbles and incubated for 15 minutes at room temperature before reading on a ViewLux using a luminescent filter with a 10 second exposure. The relative luciferase units were used to calculated percent activity using DMSO as 100% and Bortezomib as 0%.
Regarding `Cc1cc(-c2ncc(CC(=O)Nc3ccc(-c4cnccn4)cn3)cc2C)ccn1`, the viability (% of control) came to 97%. Next, `C[C@H](c1ccc(F)cc1CCCC(=O)O)N(c1cc(F)ccc1F)S(=O)(=O)c1ccc(Cl)cc1`: 92.6%. For the compound `CCC(=C(c1ccc(O)cc1)c1ccc(OCCNC)cc1)c1ccccc1`, the viability (% of control) came to 4.15%. Next, `CC1=C(C(=O)Nc2cc3cn[nH]c3cc2F)C(c2ccc(C(F)(F)F)cc2)CC(=O)N1` (stereo not given): 58%. As for `N#Cc1ccc(Oc2ccc3c(c2)COB3O)cc1`, the figure is 98.9%; as for `CC(C)CN(C[C@@H](O)[C@H](Cc1ccccc1)NC(=O)O[C@H]1CO[C@H]2OCC[C@H]21)S(=O)(=O)c1ccc(N)cc1`, 117%. As for `CCC[C@@H](NC(=O)[C@@H]1[C@H]2CCC[C@@H]2CN1C(=O)[C@@H](NC(=O)[C@@H](NC(=O)c1cnccn1)C1CCCCC1)C(C)(C)C)C(=O)C(=O)NC1CC1`, the figure is 63.1%. Take `CCC[C@H](N[C@@H](C)C(=O)N1[C@@H]2CCCC[C@H]2C[C@H]1C(=O)O)C(=O)OCC`: the viability (% of control) stood at 104%.

Consider `CN1CCc2c(n(Cc3ccc(C(=O)NO)cc3)c3ccccc23)C1`, for which the viability (% of control) stood at 3.16%. Consider `CN(C(Cc1ccc(OS(=O)(=O)c2cccc3cnccc23)cc1)C(=O)N1CCN(c2ccccc2)CC1)S(=O)(=O)c1cccc2cnccc12` (stereo not given), for which the viability (% of control) worked out at 85.3%.

`COc1nccc(-c2c(-c3ccc(F)cc3)ncn2C2CCC(O)CC2)n1` (stereo not given): the viability (% of control) worked out at 43.4%.

`NC(=O)c1ccc(N(C(N)=O)c2c(F)cccc2F)nc1-c1ccc(F)cc1F`: the viability (% of control) turned out to be 92.1%. Next, `OCCn1cc(-c2ccc3c(c2)CCC3=NO)c(-c2ccncc2)n1`: 76.4%; `CC1(C)OC2CC3C4CC(F)C5=CC(=O)C=CC5(C)C4C(O)CC3(C)[C@]2(C(=O)CO)O1` (stereo not given in full): 52%; `COc1ccc2ccc(=O)oc2c1CC=C(C)C`: 97.4%. In the case of `CCCCCOC(=O)Nc1nc(=O)n([C@@H]2O[C@H](C)[C@@H](O)C2O)cc1F` (stereo not given in full), the viability (% of control) is 102%.

In the case of `C=CCc1cccc(C=NNC(=O)CN2CCN(Cc3ccccc3)CC2)c1O`, the viability (% of control) was 11.1%.

With `COc1cc2nccc(Oc3ccc(NC(=O)Nc4cc(C)on4)c(Cl)c3)c2cc1OC`, the viability (% of control) was determined as 13%. Next, `CN1C(=O)C[C@H](C(=O)N[C@@H](Cc2cnc[nH]2)C(=O)N2CCC[C@@H]2C(N)=O)NC1=O`: 29.3%; `Cc1cc(OCCCS(C)(=O)=O)cc(C)c1-c1cccc(COc2ccc3c(c2)OC[C@H]3CC(=O)O)c1`: 91.1%. Next, `O=C(c1ccc(C=Cc2n[nH]c3ccccc23)cc1)N1CCNCC1`: 18%. Next, `CCCCC(C)(C)[C@H](O)C=C[C@H]1[C@H](O)CC(=O)[C@H]1CC=CCCCC(=O)O`: 11.7%; `OC[C@H]1O[C@@H](Oc2ccc(O)cc2)[C@H](O)[C@@H](O)[C@H]1O`: 83.5%; `CC(NCCc1ccc(O)cc1)C(O)c1ccc(O)cc1` (stereo not given): 107%. Consider `COc1cc([C@H]2Oc3cc([C@H]4Oc5cc(O)cc(O)c5C(=O)[C@H]4O)ccc3O[C@H]2CO)ccc1O`, for which the viability (% of control) came to 85.4%. For the compound `CC[C@]1(O)C[C@H]2CN(CCC3=c4ccccc4=N[C]3[C@@](C(=O)OC)(c3cc4c(cc3OC)N(C)[C@H]3[C@@](O)(C(N)=O)[C@H](O)[C@]5(CC)C=CCN6CC[C@]43[C@@H]65)C2)C1`, the viability (% of control) was found to be 14.9%. Regarding `Nc1nc(Cl)nc2c1ncn2[C@@H]1O[C@H](CO)[C@@H](O)[C@H]1F`, the viability (% of control) came out at 13.2%.

As to `COc1cc2ncn(-c3cc(OCc4ccccc4S(C)(=O)=O)c(C#N)s3)c2cc1OC`, the viability (% of control) came to 95.9%.

With `O=C1C(c2c(O)[nH]c3ccccc23)=Nc2ccccc21`, the viability (% of control) is 68.6%.

As for `OC1CCC(Nc2ncc3nc(Nc4c(F)cc(F)cc4F)n([C@@H]4CCOC4)c3n2)CC1` (stereo not given in full), the viability (% of control) is 13.2%. Next, `CC[C@H]1OC(=O)[C@H](C)[C@@H](O[C@H]2C[C@@](C)(OC)[C@@H](O)[C@H](C)O2)[C@H](C)[C@@H](O[C@@H]2O[C@H](C)C[C@H](N(C)C)[C@H]2O)[C@](C)(O)C[C@H](C)C(=NOCOCCOC)[C@H](C)[C@@H](O)[C@]1(C)O`: 113%. Next, `COc1ccc(Cn2ccc3ccc(C(=O)NO)cc32)cc1`: 19.7%; `CN[C@H]1[C@@H](O[C@@H]2[C@H](O[C@@H]3[C@@H](O)[C@@H](O)[C@@H](N=C(N)N)[C@@H](O)[C@@H]3N=C(N)N)O[C@H](C)[C@@]2(O)C=O)O[C@@H](CO)[C@@H](O)[C@H]1O`: 118% [at 15.3 µM]; `C[C@@H]1C[C@H]2[C@@H]3CCC4=CC(=O)C=C[C@]4(C)[C@@]3(F)[C@@H](O)C[C@]2(C)[C@@]1(O)C(=O)CO`: 55.5%. As for `CC[C@H](C=C[C@@H](C)[C@H]1CC[C@H]2[C@@H]3CC=C4C[C@@H](O)CC[C@]4(C)[C@@H]3CC[C@]12C)C(C)C`, the figure is 108% [at 23.2 µM]; as for `NC1(C(=O)N[C@@H](CCO)c2ccc(Cl)cc2)CCN(c2ncnc3[nH]ccc23)CC1`, 27.4%. Consider `COc1cc2c(cc1OC)CC(=O)N(CCCN(C)C[C@H]1Cc3cc(OC)c(OC)cc31)CC2`, for which the viability (% of control) came to 106%. With `Cc1ccc2c(c1)C(=O)[C@]1(O)CCN(c3ccccc3)C1=N2`, the viability (% of control) worked out at 34.3%.

For the compound `CC(=O)NCCC(=O)N[C@@H](CCC(N)=O)C(=O)N[C@@H](CO)C(=O)N[C@@H](CCC(N)=O)C(=O)N[C@@H](CCC(N)=O)C(=O)N[C@H](C(=O)N[C@@H](Cc1ccccc1)C(=O)N[C@]1(C)CCCCCCC=CCCC[C@@](C)(C(=O)N[C@@H](CCC(N)=O)C(=O)N[C@@H](CC(N)=O)C(N)=O)NC(=O)[C@H](CC(C)C)NC(=O)[C@H](CC(C)C)NC(=O)[C@@H](CCCNC(=N)N)NC(=O)[C@H](Cc2c[nH]c3ccccc23)NC(=O)[C@H](CC(C)C)NC(=O)[C@H](CC(N)=O)NC1=O)[C@H](C)O`, the viability (% of control) is 78.7%.

In the case of `COc1ccc2c(c1)c(C1=C(c3c[nH]c4ccccc34)C(=O)NC1=O)cn2CCCN(C)C`, the viability (% of control) is 8.47%.
